Source: PubChem BioAssay (Tox21)
Inconclusive results are not listed. The source made the active and inactive calls. Unless noted, calls come from the whole dose curve; as a rule, active = well fitted curve in the direction sought with a large enough effect in the repeat runs; inconclusive = weak or mixed curves; inactive = no such curve, though single readings can be large; an effect the other way counts as inactive or inconclusive.

Assays:
[1] = A CellTox Green Cytotoxicity Assay to monitor cytotoxicity in HEK293 cells - 32 hour (AID 1224881); note: nearly all actives have a fitted effect of over 40% in size
Outline: (§1)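 Cytotoxicity was tracked continuously in HEK293 cells by a DNA-binding dye excluded from viable cells. Compounds were transferred in DMSO 5 h after seeding; fluorescence was recorded at intervals up to 40 h.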

[2] = A CellTox Green Cytotoxicity Assay to monitor cytotoxicity in HepG2 cells - 32 hour (AID 1224883); note: nearly all actives have a fitted effect of over 50% in size
Outline: (§2)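 Real-time, homogeneous cytotoxicity readout: dead-cell DNA staining by CellTox Green in HepG2 monolayers, fluorescence measured at timed intervals up to 40 h of continuous compound exposure.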

[3] = A CellTox Green Cytotoxicity Assay to monitor cytotoxicity in HEK293 cells - 8 hour (AID 1224884); note: nearly all actives have a fitted effect of over 35% in size
Outline: as §1

[4] = qHTS RealTime-Glo MT Cell Viability Assay in HepG2 cells - 16 hour (AID 1224885); note: nearly all actives have a fitted effect of over 50% in size
Outline: (§3)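 HepG2 cells (600/well) were dispensed with RealTime-Glo reagents, incubated 5 h at 37 °C, then treated with compounds in DMSO for up to 40 h. Nonlytic NanoLuc luminescence reflecting viable cells was read at each stated time point.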

[5] = qHTS RealTime-Glo MT Cell Viability Assay in HEK293 cells - 8 hour (AID 1224887); note: nearly all actives have a fitted effect of over 50% in size; note: potency is the fitted concentration of half-maximal effect
Outline: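 Nonlytic bioluminescent viability monitoring. HEK293 at 600 cells/well with reagent; 5 h settle; compound transfer by pintool; plates held at 37 C and read at set time points.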

[6] = qHTS RealTime-Glo MT Cell Viability Assay in HepG2 cells - 0 hour (AID 1224889); note: nearly all actives have a fitted effect of over 50% in size
Outline: as §3

[7] = A CellTox Green Cytotoxicity Assay to monitor cytotoxicity in HepG2 cells - 8 hour (AID 1224890); note: nearly all actives have a fitted effect of over 45% in size; note: potency is the fitted concentration of half-maximal effect
Outline: as §2

[8] = qHTS assay to identify small molecule antagonists of the estrogen receptor alpha (ER-alpha) signaling pathway using the BG1 cell line in the presence of 0.1 nM 17-beta-estradiol - cell viability counter screen (AID 1259241); note: nearly all actives have a fitted effect of over 40% in size
Outline: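 Cytotoxicity counter-screen: live-cell protease activity measured by fluorescence (30 min reagent step) in the same wells. Cells were VM7Luc4E2 with endogenous ER-alpha and ERE-driven luciferase, treated 22 hr at 37C alongside 0.1 nM 17beta-estradiol final.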

[9] = qHTS assay to identify small molecule antagonists of the androgen receptor (AR) signaling pathway using the MDA cell line in the presence of 0.5 nM R1881 - cell viability counter screen (AID 1259242); note: nearly all actives have a fitted effect of over 45% in size
Outline: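 Cytotoxicity toward MDA-kb2 cells is measured by CellTiter-Fluor live-cell protease fluorescence after 16 hr compound exposure at 37C in the presence of 0.5 nM R1881 stimulator.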

[10] = biological target: Estrogen receptor (Homo sapiens) (UniProt P03372); test: qHTS assay to identify small molecule antagonists of the estrogen receptor alpha (ER-alpha) signaling pathway using the BG1 cell line in the presence of 0.1 nM 17-beta-estradiol (AID 1259244); note: nearly all actives have a fitted effect of over 50% in size; note: potency is the fitted concentration of half-maximal effect
Estrogen receptor (Homo sapiens), sequence (P03372 whole entry, looked up): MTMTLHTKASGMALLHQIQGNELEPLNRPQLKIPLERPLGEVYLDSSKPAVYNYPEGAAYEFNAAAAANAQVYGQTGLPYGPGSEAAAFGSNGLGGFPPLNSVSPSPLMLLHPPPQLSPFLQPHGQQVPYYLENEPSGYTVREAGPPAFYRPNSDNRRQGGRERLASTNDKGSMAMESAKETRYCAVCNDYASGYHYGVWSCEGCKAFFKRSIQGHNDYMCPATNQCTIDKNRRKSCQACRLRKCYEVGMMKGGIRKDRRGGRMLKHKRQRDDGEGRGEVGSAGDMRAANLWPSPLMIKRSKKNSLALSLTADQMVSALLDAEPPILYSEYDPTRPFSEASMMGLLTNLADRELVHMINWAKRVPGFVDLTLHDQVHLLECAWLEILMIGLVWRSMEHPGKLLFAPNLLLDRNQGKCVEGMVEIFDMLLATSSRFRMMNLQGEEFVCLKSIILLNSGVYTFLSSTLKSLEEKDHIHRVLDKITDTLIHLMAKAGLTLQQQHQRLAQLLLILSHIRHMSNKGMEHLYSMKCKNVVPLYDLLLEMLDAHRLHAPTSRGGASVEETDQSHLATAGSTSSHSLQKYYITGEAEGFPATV
Outline: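 After 5 days in hormone-depleted medium (charcoal-stripped serum, no phenol red), VM7Luc4E2 cells were seeded, incubated 24 h, then co-treated with compound and 0.1 nM (final) estradiol for 22 h before luminescence detection.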

[11] = qHTS assay to identify small molecule HDAC inhibitors (AID 1259364); note: nearly all actives have a fitted effect of over 45% in size; note: potency is the fitted concentration of half-maximal effect
Outline: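 Homogeneous cell-based luminescent assay of endogenous class I/II HDAC activity; HCT-116 cells, 2 h compound exposure, 30 min HDAC-Glo development at RT.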

[12] = qHTS assay to identify small molecule HDAC inhibitors - cell viability counter screen (AID 1259365)
Outline: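 CellTiter-Glo luminescence (30 min, room temperature) reported viability after a 2 h compound exposure at 37 C. Cells: wild-type HCT-116, 1,500 per well, seeded the night before.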

[13] = qHTS assay to identify small molecule antagonists of the sonic hedgehog signaling (Shh) pathway - cell viability counter screen (AID 1259367); note: nearly all actives have a fitted effect of over 55% in size; note: potency is the fitted concentration of half-maximal effect
Outline: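 After a 4 hr settling period, 3T3 Gli1-Luc cells were treated with DMSO-dissolved chemicals and conditioned medium, kept 24 hr at 37C in 5% CO2, and assayed for viability by CellTiter-Fluor fluorescence following 1 hr reagent incubation.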

[14] = qHTS assay to identify small molecule agonists of the sonic hedgehog signaling (Shh) pathway (AID 1259368; calls by dose curve;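 note: NIH/3T3-derived 3T3Gli1-Luc cells carrying a stable Gli1-driven firefly luciferase reporter; series mostly up to about 92 µM; nearly all actives have a fitted effect of over 15% in size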)
Outline: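 Steps: seed 3T3 Gli1-Luc cells, incubate 4 hr at 37 C, pin-transfer compounds in DMSO alongside a positive control, incubate 24 hr, add luciferase detection reagent, wait 30 min at room temperature, read luminescence.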

[15] = qHTS RealTime-Glo MT Cell Viability Assay in HEK293 cells - 24 hour (AID 1224886); note: nearly all actives have a fitted effect of over 50% in size; note: potency is the fitted concentration of half-maximal effect
Outline: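 HEK293 cells seeded with NanoLuc/prosubstrate reagent, rested 5 h at 37 C, then dosed and kept at 37 C up to 40 h. Nonlytic real-time luminescence from viable cells read at 0, 8, 16, 24, 32 and 40 h.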

[16] = A CellTox Green Cytotoxicity Assay to monitor cytotoxicity in HEK293 cells - 16 hour (AID 1224888); note: nearly all actives have a fitted effect of over 35% in size
Outline: as §1

[17] = qHTS assay to identify small molecule phospholipidosis (PLD) inducers (AID 1259344; active = well fitted curve in the direction sought with a large enough effect; an effect the other way counts as inactive or inconclusive)
Outline: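 HepG2 cells grown on collagen I take up LipidTOX Red while exposed to compound for 24 h; after fixation they are imaged at 20x and pit metrics are extracted.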

[18] = A CellTox Green Cytotoxicity Assay to monitor cytotoxicity in HepG2 cells - 0 hour (AID 1224882); note: nearly all actives have a fitted effect of over 35% in size
Outline: as §2

[19] = qHTS assay to identify small molecule agonists of the sonic hedgehog signaling (Shh) pathway - cell viability counter screen (AID 1259366); note: nearly all actives have a fitted effect of over 50% in size; note: potency is the fitted concentration of half-maximal effect
Outline: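 Cytotoxicity counter screen: CellTiter-Fluor reagent added after 23 h compound exposure, then 1 h at 37C and fluorescence read. Cells were 3T3 Gli1-Luc, seeded 2,000 per well and dosed 4 h post-plating.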

[20] = biological target: Androgen receptor (Homo sapiens) (UniProt P10275); test: qHTS assay to identify small molecule antagonists of the androgen receptor (AR) signaling pathway using the MDA cell line in the presence of 0.5 nM R1881 (AID 1259243); note: nearly all actives have a fitted effect of over 50% in size
Androgen receptor (Homo sapiens), sequence (P10275 whole entry, looked up): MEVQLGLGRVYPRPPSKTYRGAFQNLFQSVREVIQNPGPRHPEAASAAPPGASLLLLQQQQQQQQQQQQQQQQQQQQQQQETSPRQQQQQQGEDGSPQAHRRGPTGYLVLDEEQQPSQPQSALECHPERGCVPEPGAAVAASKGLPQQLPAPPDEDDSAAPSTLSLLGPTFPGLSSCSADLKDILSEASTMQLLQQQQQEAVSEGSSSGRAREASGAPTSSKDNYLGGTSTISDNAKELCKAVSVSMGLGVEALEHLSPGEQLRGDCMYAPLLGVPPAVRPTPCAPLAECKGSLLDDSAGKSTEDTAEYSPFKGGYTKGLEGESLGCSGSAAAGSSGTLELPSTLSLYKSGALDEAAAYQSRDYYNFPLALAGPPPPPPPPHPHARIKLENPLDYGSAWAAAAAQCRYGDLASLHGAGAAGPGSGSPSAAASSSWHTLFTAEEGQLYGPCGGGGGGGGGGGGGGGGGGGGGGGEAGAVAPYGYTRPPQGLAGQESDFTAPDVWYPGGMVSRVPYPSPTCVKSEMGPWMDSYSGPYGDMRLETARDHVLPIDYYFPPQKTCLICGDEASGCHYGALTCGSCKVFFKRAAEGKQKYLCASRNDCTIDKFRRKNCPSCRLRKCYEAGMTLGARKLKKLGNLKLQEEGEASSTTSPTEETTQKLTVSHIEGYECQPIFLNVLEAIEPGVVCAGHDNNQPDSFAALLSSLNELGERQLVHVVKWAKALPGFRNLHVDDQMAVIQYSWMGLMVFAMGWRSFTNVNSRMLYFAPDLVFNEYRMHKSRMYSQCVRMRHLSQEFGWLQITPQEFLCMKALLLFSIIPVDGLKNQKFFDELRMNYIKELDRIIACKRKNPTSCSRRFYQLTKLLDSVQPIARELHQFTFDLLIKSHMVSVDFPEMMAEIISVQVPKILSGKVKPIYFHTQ
Outline: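 Steps: seed MDA-kb2 cells, incubate 5 hr at 37C; pin-transfer compounds in DMSO; add R1881 to 0.5 nM final; incubate 16 hr; add ONE-Glo, wait 30 min at room temperature; read luminescence.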

Measured: Potency

CCOc1ccc2nc(N)sc2c1
inactive: [1] | [2] | [3] | [4] | [5] | [6] | [7] | [8] | [9] | [10] | [12] | [13] | [14]
active: [11] 24.1 µM

OCC(CBr)(CBr)CBr
inactive: [1] | [2] | [3] | [4] | [15] | [5] | [16] | [6] | [7] | [9] | [10] | [12] | [13] | [14]

COc1ccc2nc(NC(=O)Nc3ccccc3)sc2c1
active: [15] 4.77 µM | [11] 3.35 µM
inactive: [3] | [4] | [16] | [6] | [7] | [8] | [9] | [17] | [12] | [14]

C=CCCCCCCCCO
inactive: [18] | [3] | [4] | [15] | [5] | [16] | [6] | [7] | [9] | [10] | [11] | [12] | [19] | [13] | [14]

CC/C=C\CCOC(=O)C(C)C
inactive: [1] | [2] | [3] | [4] | [15] | [5] | [6] | [7] | [9] | [10] | [11] | [12] | [19] | [14]

CCOC(=O)NCCC[Si](OCC)(OCC)OCC
inactive: [1] | [2] | [3] | [4] | [15] | [5] | [16] | [6] | [7] | [9] | [10] | [11] | [12] | [19] | [13] | [14]

Cc1nc(-c2ccccn2)ncc1C(=O)Nn1cc(C)c2cc(F)ccc21
inactive: [1] | [2] | [3] | [4] | [6] | [7] | [8] | [9] | [11] | [12] | [19] | [13] | [14]
active: [15] 1.55 µM | [5] 1.95 µM

CCOC(=O)COc1ccc2c(c1)CC(NCC(O)c1cccc(Cl)c1)CC2 (stereo unspecified)
inactive: [18] | [4] | [9] | [11] | [12] | [14]
active: [7] 44 µM | [19] 21.9 µM | [13] 27.5 µM

CCN(CC)CCNC(=O)COc1ccc(Cl)cc1
inactive: [1] | [3] | [4] | [15] | [5] | [16] | [6] | [7] | [8] | [9] | [10] | [17] | [11] | [12] | [19] | [13] | [14]

COc1cc(C)ccc1C(C)C
inactive: [1] | [2] | [3] | [4] | [5] | [16] | [6] | [7] | [8] | [9] | [10] | [11] | [12] | [19] | [13] | [14]

CC1(O)CSC(C)(O)CS1 (stereo unspecified)
inactive: [1] | [2] | [3] | [4] | [15] | [16] | [6] | [7] | [8] | [9] | [20] | [10] | [12] | [19] | [13] | [14]
active: [11] 21.7 µM

CC(C)=CCCC(C)CCOC=O (stereo unspecified)
inactive: [1] | [2] | [3] | [4] | [15] | [5] | [6] | [7] | [8] | [9] | [11] | [12] | [19] | [14]

Cc1cc2nc(N)sc2cc1C
active: [11] 0.276 µM
inactive: [1] | [2] | [3] | [4] | [5] | [16] | [6] | [7] | [8] | [9] | [20] | [12] | [19] | [13] | [14]

CCNCCO
inactive: [1] | [2] | [3] | [4] | [15] | [5] | [6] | [7] | [8] | [9] | [11] | [12] | [19] | [13] | [14]

CC/C=C\CCOC(=O)CCCCC
inactive: [2] | [15] | [5] | [16] | [8] | [9] | [10] | [11] | [12] | [19] | [13]

CC(C)C[C@H](NC(=O)OCC1c2ccccc2-c2ccccc21)C(=O)O
inactive: [1] | [2] | [3] | [4] | [15] | [5] | [16] | [7] | [9] | [11] | [12] | [19] | [13] | [14]

CN(C)CCOc1ccccc1Cc1ccccc1
inactive: [1] | [3] | [4] | [5] | [16] | [6] | [8] | [9] | [11] | [12] | [19] | [13] | [14]

CCC(=O)c1ccc2c(c1)N(CCCN(C)C)c1ccccc1S2
active: [5] 9.52 µM
inactive: [1] | [3] | [4] | [16] | [7] | [9] | [11] | [12] | [19] | [13] | [14]

CCOC(=O)c1ccccc1O
inactive: [1] | [2] | [3] | [4] | [15] | [5] | [6] | [7] | [8] | [9] | [17] | [11] | [12] | [19] | [13]

Cc1ccc(C(C)C)cc1O
inactive: [18] | [3] | [4] | [15] | [5] | [16] | [6] | [7] | [9] | [11] | [12] | [19] | [14]

ICCc1ccccc1
inactive: [18] | [2] | [3] | [4] | [15] | [5] | [16] | [6] | [7] | [8] | [9] | [11] | [12]
active: [10] 67.2 µM
